Screening data: PubChem BioAssay, Broad Institute
Rows were chosen to be rich in hits. Some 2.8% of all compounds tested hit in one or more screens of this group.
NSD2 HMT inh – NSD2 histone methyltransferase inhibitors, primary screen, biochemical, AlphaScreen, single concentration, set 2 | NSD2 peptide methylation, 120 min | inhibition, % at 12.5 µM | hit rate 0.54% among 310,000 | Histone-lysine N-methyltransferase NSD2 (Homo sapiens), O96028; in the data active = inhibition above about 50%
PAX8 reporter – inhibitors of PAX8-driven TPO luciferase reporter, primary screen, RMG-I cells, single concentration | hit rate 1.2% among 360,000 | SteadyGlo, 24 h | inhibition, % at 12.6 µM | AID 652154, 2013;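 active = mean replicate inhibition at least 60% with every replicate also reaching 60%; inconclusive = only one of the two criteria is met; inactive = mean below 60% and not all replicates reaching 60%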;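 note: luciferase light reporting Pax8 driven TPO promoter activity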
N-glyco inh – increase of ERlucT glycosylation luciferase signal, primary screen, N-linked glycosylation inhibitor project, D54 ERlucT cells, luminescence, set 2; reporter increase, % at 12.5 µM; hit rate 0.23% among 360,000; D54 ERlucT glycosylation luciferase reporter, 24 h; percent of 100 nM tunicamycin response; AID 588692, 2011;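 active = mean luciferase reporter signal, scaled so untreated is 0 and the glycosylation-blocking control 100, at or above a set limit in every replicate; inconclusive = mean reaches the limit but not every replicate does; inactive = mean below the limit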;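 note: luciferase carries N-glycosylation sites so blocking glycosylation raises the light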
LMP1 NFkB inh – EBV LMP1-driven NF-kappaB luciferase reporter inhibitors, primary screen, cell-based, luminescence, single point. LMP1-induced NF-kappaB luciferase reporter cells. inhibition, % at 12.5 µM. hit rate 0.69% among 350,000. AID 504558, 2011; in the data active = inhibition above about 41%; inconclusive = no clear call, values can overlap the other calls
Shn3 3UTR inh – reduction of Shn3 3'UTR firefly luciferase signal, primary screen, Schnurri-3 inhibitor project, cell-based, Clone20 osteoblasts, set 2; AID 588674, 2011; hit rate 0.52% among 360,000; inhibition, % at 12.5 µM; Clone20 osteoblast Shn3 3'UTR firefly luciferase, 24 h;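 active = mean inhibition of at least 75% with every replicate also reaching 75%; inconclusive = mean inhibition at least 75% but some replicate below; inactive = mean inhibition below 75%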
HIV Env fusion – inhibitors of HIV-1 Env-driven cell-cell fusion, primary screen, HeLa-JRFL effector, CEM21 target cells, luciferase; inhibition, % at 12.3 µM; hit rate 1.1% among 360,000;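 active = mean replicate inhibition score of at least 50 and every replicate individually at or above 50; inconclusive = only one of the two criteria met; inactive = mean below 50 and not all replicates reaching 50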
A number is an active result; – = inactive; ? = inconclusive; · = no result given; ! = not active in a repeat; [ ] = remark or other dose.

SMILES	NSD2 HMT inh	PAX8 reporter	N-glyco inh	LMP1 NFkB inh	Shn3 3UTR inh	HIV Env fusion
Cc1ccc(S(=O)(=O)Nc2ccc3c(c2)C(=O)N([C@H](C)CO)C[C@@H](C)[C@@H](CN(C)Cc2ccncc2)OCCCC[C@H](C)O3)cc1	·	–	·	·	·	–
Cc1ccc(S(=O)(=O)Nc2ccc3c(c2)C(=O)N([C@@H](C)CO)C[C@H](C)[C@H](CN(C)Cc2ccc(C(F)(F)F)cc2)OCCCC[C@H](C)O3)cc1	·	108	·	·	·	–
O=C(c1ccccc1)N1CCN(c2ncnc3sc4c(c23)CCC4)CC1	–	–	–	–	85	87
Cc1cc(NC(=O)CSc2nc3sc(C)c(C)c3c(=O)n2C2CCCC2)no1	–	·	27	–	–	·
CC(C)(C)c1nnc2sc(SCC(=O)c3ccc4c(c3)OCCO4)nn2c1=O	–	–	40	–	–	–
COc1cc(-c2cnc3c(NC=O)cc(-c4ccccc4)cn23)cc(OC)c1OC	–	92.0	–	·	–	–
Cc1cc(Nc2cccc([N+](=O)[O-])c2)n2c(nc3ccccc32)c1C#N	–	·	–	50	?	·
COc1cc(Nc2c3c(nc4ccccc24)CCC3)cc(OC)c1OC	–	–	48.6	–	–	–
Cc1ccc(NC(=S)c2nc3ccccc3[nH]2)c(C)c1	·	–	–	–	–	·
N#C/C(=C\c1ccc(OCc2ccc(C(=O)O)cc2)cc1)C(=O)N1CCOCC1	·	87	–	84	–	65
Cc1noc(C)c1S(=O)(=O)Nc1ccc2c(c1)C(=O)N([C@H](C)CO)C[C@@H](C)[C@H](CN(C)S(=O)(=O)c1cccs1)OCCCC[C@H](C)O2	·	–	·	·	·	–
Cc1cc(C)nc(Nc2nc(C(N)c3ccccc3)cs2)n1 (stereo not given)	–	–	–	·	–	–
C[C@H](CO)N1C[C@H](C)[C@H](CN(C)S(=O)(=O)c2ccccc2)OCCCC[C@H](C)Oc2ccc(NC(=O)Nc3ccc(C(F)(F)F)cc3)cc2C1=O	·	74.4	·	·	·	–
COC(=O)[C@]1(Cc2ccccc2)N[C@H](CN(C)S(=O)(=O)c2ccc(-c3ccccc3)cc2)[C@@H]2C(=O)N(Cc3ccccc3)C(=O)[C@@H]21	·	–	–	–	–	59
Cc1noc(C)c1NC(=O)NC[C@H]1CC[C@H]2[C@H](CN2Cc2cccc(-c3ccccn3)c2)O1	·	–	·	·	·	–
Nc1ccc(Cn2ccc3c4c(N)nc(N)nc4ccc32)cc1	·	70	–	–	–	–
C[C@@H]1CCCCO[C@H](CN(C)S(=O)(=O)c2ccccc2)[C@@H](C)CN([C@@H](C)CO)C(=O)c2cc(NC(=O)Nc3ccc(C(F)(F)F)cc3)ccc2O1	·	72.0	·	·	·	–
COc1ccc(CCNC(=O)c2ccc3c(c2)SC2=NS(=O)(=O)CCN23)cc1	–	–	–	–	–	–
Cc1ccn2c(NC3CCCCC3)c(-c3cccc(-c4cccc(Cl)c4)c3)nc2c1	·	–	–	–	–	70
CCC(=O)N1C[C@H](O)COC[C@H]2O[C@H](CC(=O)N3CCCCC3)CC[C@@H]21	·	–	·	·	·	–
COc1ccc(-c2ccc(N3C(c4cc(OC)cc(OC)c4)=Cc4ccc(OC)cc4C3CC(C)=O)cc2)cc1 (stereo not given)	·	63	·	·	·	–
C[C@@H]1CN([C@H](C)CO)C(=O)Cc2cc(NC(=O)C3CC3)ccc2O[C@@H]1CN(C)Cc1ccccc1	·	–	·	·	·	–
CCS(=O)(=O)Nc1ccc2c(c1)C(=O)N(C)C[C@@H](OC)[C@@H](C)CN(C(C)=O)[C@H](C)CO2	·	·	·	·	·	–
COc1ccc(S(=O)(=O)N[C@H]2CC[C@H](CCNC(=O)Cc3ccccn3)O[C@H]2CO)cc1	·	–	·	·	·	–
CC(C)(C)c1ccc(/C=C(\c2nc3ccccc3[nH]2)S(=O)(=O)c2ccccc2)cc1	–	·	–	–	94	·
SMILES	NSD2 HMT inh	PAX8 reporter	N-glyco inh	LMP1 NFkB inh	Shn3 3UTR inh	HIV Env fusion
CN1C(=O)c2cc(NS(C)(=O)=O)ccc2OC[C@H]2O[C@@H](CC(=O)Nc3cccc(F)c3)CC[C@@H]21	·	–	·	·	·	–
CCCNC(=O)N1C[C@@H](C)[C@H](OC)CN(C)C(=O)c2cc(NC(=O)CC)ccc2OC[C@@H]1C	·	–	·	·	·	·
N=c1c(-c2nc3ccccc3[nH]2)cc(C(=O)c2cccs2)nn1-c1ccccc1	–	·	–	42	–	·
CN(C)c1ccc(C=c2c3ccccc3n3c2cc(-c2ccccc2)[n+]3C)cc1	–	95	?	–	?	–
COc1ccc(Oc2cccc3c2S(=O)(=O)N(C2CC2)C[C@@H](COCc2ccccc2)O3)cc1	·	–	·	·	·	–
CSc1ccc(CN(C)C(=O)c2cccc(S(=O)(=O)N3CCN(Cc4ccccc4)CC3)c2)cc1	–	–	–	–	88.2	68.9
O=C(NCCc1ccccc1)[C@H]1[C@H](CO)[C@H]2Cn3c(cccc3=O)[C@H]2N1Cc1cccnc1	·	–	·	·	·	·
CCOC(=O)CSC1=C(C#N)C(c2ccc(C)o2)CC(=O)N1 (stereo not given)	·	64.7	–	–	–	–
CCO[C@H]1OC(C(=O)N2CCN(Cc3ccccc3)CC2)=C[C@@H](c2ccccc2)[C@@H]1CCCO	·	–	–	–	–	–
COCC(=O)Nc1ccc2c(c1)C(=O)N(C)C[C@@H](OC)[C@@H](C)CN(C)[C@H](C)CO2	·	–	·	·	·	60[16.7 µM]
COc1ccc(NC(=O)Nc2ccc3c(c2)C(=O)N([C@H](C)CO)C[C@H](C)[C@H](CN(C)CC2CCCCC2)OCCCC[C@@H](C)O3)cc1	·	–	·	·	·	–
Cc1ccc(S(=O)(=O)Nc2ccc3c(c2)C(=O)N([C@@H](C)CO)C[C@H](C)[C@H](CN(C)Cc2ccc(C(F)(F)F)cc2)OCCCC[C@@H](C)O3)cc1	·	102	·	·	·	–
CCCCCCCCN1[C@@H](CC(C)=O)c2cc(C(F)(F)F)ccc2S1(=O)=O	·	–	–	–	–	61.1
CC(C)C#Cc1ccc([C@@H]2[C@H](C#N)N(C(=O)c3cccc(F)c3)[C@H]2CO)cc1	·	–	·	·	·	·
Nc1nnc(SC2CC(=O)N(c3ccccc3)C2=O)s1 (stereo not given)	–	·	–	–	–	58.2
CC(C)NC(=O)Nc1ccc2c(c1)CC(=O)N([C@H](C)CO)C[C@@H](C)[C@@H](CN(C)S(=O)(=O)c1ccc(Cl)cc1)O2	·	–	·	·	·	·
CCCCCC(=O)Nc1cc(S(=O)(=O)N2CCCCC2)ccc1N1CCCCC1	–	–	–	–	–	–
O=C(C[C@@H]1C[C@H]2c3cc(NC(=O)NC4CCCCC4)ccc3O[C@H]2[C@@H](CO)O1)NCC1CC1	·	–	·	·	·	–
CCCN1C[C@H](C)[C@@H](OC)CN(C)C(=O)c2ccc(NC(=O)C3CCC3)cc2OC[C@H]1C	·	·	·	·	·	–
O=C1C(=O)c2c(ccc3ccccc23)-c2ccccc21	–	–	–	59	96	–
O=C(Nc1nc(-c2ccccc2)cs1)C1CCCN(S(=O)(=O)c2ccccc2)C1 (stereo not given)	–	·	–	–	–	96.6
COc1ccc(S(=O)(=O)N2CCOCC2)cc1NC(=O)COC(=O)CC1CC2CCC1C2 (stereo not given)	–	–	–	–	87	–
COc1ccccc1-c1cn(CC[C@@H]2CC[C@H](NC(=O)C3CCCC3)[C@H](CO)O2)nn1	·	–	·	·	·	·
